Marburg entry inh – blocks Marburg virus binding to or entry into cells; Marburg virus pseudotyped entry inhibition, cell reporter; Potency, µM (titrated, usually from 37.8 µM), for the others: at the highest dose activity change, negative = inhibition, most hits filed as inhibitors; actives 1.8% (n = 300,000); calls by dose curve; tested in HEK293 cells; also: potency is read from the fitted curve at half-maximal effect; % is scaled to controls: 0 for no effect and ±100 for the full control effect
LASV entry inh – blocks Lassa virus binding to or entry into cells | AID 540256 | Potency, µM (top dose mostly 37.9 µM), without a hit: top-dose activity change, negative = inhibition, hits mostly inhibitors | actives 1.2% (n = 300,000) | Lassa virus pseudotype entry inhibition, cell reporter; calls by dose curve; tested in HEK293 cells; also: potency is read from the fitted curve at half-maximal effect; % is scaled to controls: 0 for no effect and ±100 for the full control effect; nearly all actives have a fitted effect of over 50% in size
CHX counter-1 – affects cycloheximide protein synthesis inhibition readout, counter-screen; cell reporter, cycloheximide protein synthesis inhibition counterscreen; AID 2314; actives 12% (n = 300,000); max response, %; in the data active = max response mostly above about 13%, no sharp cut-off; inactive = mostly below about 14%; also: read at 38.3 µM for the half of the compounds with a filed dose; 0% is about no effect
HCV inhibitor – inhibitors of hepatitis C virus infection; Huh7.5.1 HCVcc-Cre infection, luciferase reporter, 44 h; Potency, µM (highest dose often 41.8 µM), without a hit: at the top dose activity change, negative = inhibition, usual class: inhibitors; actives 3.4% (n = 340,000); active = well fitted inhibition curve with a large enough effect; inconclusive = small, poorly fitted or top-dose-only effect, or another doubt; inactive = no such curve, though single readings can be large or run the other way; also: potency is read from the fitted curve at half-maximal effect; % is scaled to controls: 0 for no effect and ±100 for the full control effect
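Infectious HCVcc-Cre (~0.5 moi) was added to cells just after compound, with cells seeded 4 h earlier at 1,000 per well. Luciferase activity after 44 h culture reported infection; substrate was incubated 15 min at room temperature before reading.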
FMDV inh – antivirals against foot and mouth disease virus. actives 1.2% (n = 410,000). Potency, µM (highest dose often 57.9 µM), without a hit: top-dose activity change, negative = inhibition, usual class: inhibitors. FMDV antiviral cell-based qHTS; calls by dose curve; tested in HEK293T cells; also: read-out not given here; potency is read from the fitted curve at half-maximal effect; % is scaled to controls: 0 for no effect and ±100 for the full control effect; nearly all actives have a fitted effect of over 45% in size
Shiga toxin inh – blocks Shiga toxin action in Vero cells; Vero cells, Shiga toxin protein synthesis inhibition reporter; inhibition, % at 38.7 µM; actives 9.2% (n = 290,000); AID 2315; in the data active = inhibition mostly above about 28%, no sharp cut-off; inactive = mostly below about 43%; also: 0% is about no effect
CHX counter-2 – protein synthesis counter-screen activity for Shiga toxin hits; shares compounds with Shiga toxin inh; Cycloheximide counterscreen, protein synthesis reporter, Shiga toxin assay; Potency, µM (highest dose often 38.3 µM), for the others: at the top dose activity (activation), hits mostly activators; actives 3% (n = 510); AID 2318; calls by dose curve; also: potency is read from the fitted curve at half-maximal effect; 0% is about no effect
An asterisk follows results filed as active; ? = inconclusive; nt = no result given; + = active, no number; [ ] = dose if it differs, or a comment. The list is not random: actives were taken first. Their share in the collection is about 13%.

SMILES	Marburg entry inh	LASV entry inh	CHX counter-1	HCV inhibitor	FMDV inh	Shiga toxin inh	CHX counter-2
O=C/C=C/c1ccccc1	nt	nt	16.4	18.0%	-4.1%	63.9*	?
O=C(Sc1cccc2cccnc12)c1ccccc1Br	nt	nt	7.6	nt	nt	40.7*	9.3%
O=C(CSc1nc2ccccc2nc1N1CCOCC1)N1CCN(c2ccccc2)CC1	nt	nt	-1.7	?	?	4.9	nt
COc1ccc(-c2cc(C(=O)NNC(=O)c3csc(N4CCOCC4)n3)c3ccccc3n2)cc1	?	0.0%[46.1 µM]	nt	?	-16.7%	nt	nt
COc1ccccc1C(=O)Nc1cc2c(cc1N1CCCC1)n(C)c(=O)c(=O)n2C	nt	-20.0%[46.1 µM]	nt	nt	-23.2%	nt	nt
CC(=O)c1ccc(NC(=O)C2CCCN(S(=O)(=O)c3cn(C)cn3)C2)cc1 (configuration not stated)	nt	0.3%[46.1 µM]	nt	nt	-8.0%	nt	nt
Cc1ccc(C)c(NS(=O)(=O)c2cc3c4c(c2)C(C)C(=O)N4CCC3)c1 (configuration not stated)	nt	-0.9%[46.1 µM]	nt	nt	23.6%	nt	nt
Cc1nnc(NC(=O)c2cccc(S(=O)(=O)N3CCc4ccccc43)c2)s1	-5.4%	-2.4%	-4.7	-2.0%	-18.5%	-18.8	nt
CC(C)(Cc1ccc(O)cc1)NC(=O)CC(=O)N=Nc1c(O)[nH]c2ccc(Br)cc12	-4.7%[46.1 µM]	16.6%[46.1 µM]	-2.5	15.6%	-6.8%	-10.2	nt
COc1ccc(N2CCN(c3oc(COc4ccccc4Cl)nc3C#N)CC2)cc1	?	-28.6%	15.9	?	-8.6%	35.5*	?
CC(C)c1ccc(NC(=O)N2CCCC2C(=O)Nc2ccc(-n3cnnn3)cc2)cc1 (configuration not stated)	10.1%[46.1 µM]	8.6%[46.1 µM]	14.4	11.4%	31.5%	28.8*	2.1%
COc1cccc(/C=N/Nc2cc(N3CCOCC3)ncn2)c1O	?	?	5.9	?	1.5%	27.5	nt
CCOC(=O)Nc1ccc2c(c1)Nc1ccccc1S2	?	-15.0%	16.9	?	?	31.1*	2.1%
O=C(c1ccc(N2CCOCC2)nc1)N1CCOCC1	29.2%	6.9%	1.4	-18.3%	nt	57.6*	4.6%
COc1ccc(Cl)cc1NC(=O)CCC(=O)N1CCOc2ccccc21	-13.7%[46.1 µM]	3.7%[46.1 µM]	nt	nt	22.7%	nt	nt
N#CCCn1nnc(-c2ccccc2F)n1	25.9%	0.8%	-3.5	23.2%	-20.1%	-15.9	nt
NS(=O)(=O)c1cc(C(=O)NCC2CCCCC2)ccc1Cl	-2.3%[46.1 µM]	0.6%[46.1 µM]	-3.2	1.4%	12.4%	56.0*	1.6%
O=C(c1ccc([N+](=O)[O-])cc1)N1CCc2ccccc2C1	3.0%[46.1 µM]	7.2%	1.2	8.5%	4.8%	26.3*	1.4%
O=C(CSCc1ccc(Cl)cc1)N1CCOCC1	16.9%	21.1%	9.5	-11.3%	0.0%	65.8*	7.4%
c1ccc(OCCCn2ccnc2)cc1	3.5%[46.1 µM]	3.4%[46.1 µM]	3.9	20.3%	-15.1%	41.7*	-0.2%
COc1c(Cl)cnn(-c2ccc(Cl)c(Cl)c2)c1=O	?	2.9%[46.1 µM]	17.2	?	-3.0%	35.2	nt
CS(=O)(=O)N(CC(=O)Nc1ccccc1Sc1ccccc1)C1CCCCC1	?	5.0%	5.1	6.2%	?	44.3*	-0.7%
C=C1CCC(O)C/C1=C/C=C1\CCC[C@]2(C)[C@@H]([C@H](C)CCCC(C)C)CC[C@@H]12 (some centres not stated)	nt	nt	8.8	nt	nt	64.7*	0.1%
COc1ccc(N2CCN(Cc3nc4c(c(=O)[nH]c(=O)n4C)n3CC(C)=O)CC2)cc1	nt	nt	-1.8	8.7%	-7.4%	29.7*	-1.3%
Cc1cccc(N2CCN(C(=O)Cc3ccc(Br)cc3)CC2)c1C	-28.9%	?	18.7	?	-17.6%	65.7*	?
SMILES	Marburg entry inh	LASV entry inh	CHX counter-1	HCV inhibitor	FMDV inh	Shiga toxin inh	CHX counter-2
COc1nc2ccccc2c(=O)n1-c1ccc(C)cc1	-15.7%	?	-3.2	-11.7%	11.5%	18.8*	-1.1%
COc1cc(/C=C2\NC(=S)N(C)C2=O)ccc1O	?	-9.3%[46.1 µM]	11.1	3.0%	-0.8%	35.5	nt
O=C(c1ccccn1)c1ccc2ccccc2n1	2.8%[46.1 µM]	3.8%	10.0	-9.1%	34.0%	56.1*	-1.4%
CC(C)(C)C(=O)NNC(=O)c1cc2sccc2s1	1.7%[46.1 µM]	25.5%[46.1 µM]	6.0	13.9%	13.1%	-2.4	nt
Cc1ccc(-c2nnc(SCC(=O)NC3CCCC3)n2C)cc1	10.7%[46.1 µM]	-13.9%	-1.8	6.4%	-0.7%	68.9*	-0.6%
CCCC1=[N+](CC(C)=O)CCn2c(C)ccc21	-4.0%	-19.2%	4.4	-6.5%	-5.0%	-8.3	nt
CC(=O)c1ccc(NC(=O)CSc2nccn2Cc2ccco2)cc1	nt	?	nt	nt	39.4%	nt	nt
Cc1cc(C)n(-c2cc(N3CCOCC3)ncn2)n1	nt	nt	-1.7	-5.1%	2.4%	30.8*	-4.0%
O=C(CN1C(=O)S/C(=C\C=C\c2ccccc2)C1=O)Nc1ccc(C(=O)O)cc1	nt	nt	5.4	7.5%	12.7%	14.3	nt
Cc1ccc(-c2noc(CSc3nnc(CCc4ccccc4)n3-c3ccccc3)n2)cc1	?	?	2.2	?	-22.7%	-9.0	nt
CCCCNC(=O)C(CC)(ONc1ccccc1C(F)(F)F)c1ccccc1OC (configuration not stated)	nt	nt	nt	-3.4%	-15.7%	nt	nt
Cc1cnc(CNc2ncnc3ccc(-c4ccoc4)cc23)cn1	nt	nt	nt	nt	-1.8%	nt	nt
COC(=O)c1cc(OC)c(OC)cc1NC(=O)Nc1ccc(OC)cc1	?	5.8%	-3.9	5.5%	-3.2%	-8.3	nt
Cc1cc2c3c([nH]c2cc1S(=O)(=O)NCc1ccc(CN2CCCCCC2)o1)CCCC3=O	nt	nt	5.1	-14.4%	-2.2%	-5.7	nt
O=C(OCC(=O)N1CCCC1=O)c1cc(S(=O)(=O)N2CCOCC2)ccc1F	-0.5%	-24.4%	nt	6.0%	-18.6%	nt	nt
CCOC(=O)c1cc2sccc2n1CCCN1C(=O)c2ccccc2C1=O	-20.1%	0.4%	3.1	-15.9%	?	109.7*	0.2%
CCOC(=O)c1[nH]c2ccc(OC)cc2c1NC(=O)C(C)N1CCC2(CC1)OCCO2 (configuration not stated)	1.7%	nt	5.3	nt	nt	49.2*	-1.3%
O=C(Nc1nc(-c2ccccn2)cs1)c1ccc(-c2ccccc2F)o1	nt	nt	nt	?	11.7%	nt	nt
CN(C)c1ccc(C(=O)NCc2ccc3c(c2)CCO3)cc1	0.0%[14.2 µM]	-9.8%	2.3	-6.4%	15.9%	55.1*	6.9%

Assay outcomes as filed in PubChem BioAssay.
